Screening data (PubChem)
Shown are actives, neighbours in structure and some others; about 1.2% of the full set was active somewhere.
MsrA inhibitor = inhibitors of bovine MsrA. inhibition, % at 15.5 µM. AID 651718. purified bovine MsrA, absorbance read-out. actives 0.75% (n = 360,000); in the data active = inhibition above about 4.5%
NPR2 activator = GC-B (human) receptor activation | P20594 | actives 0.11% (n = 370,000) | HEK293-GC-B cells, CNP EC30, cGMP TR-FRET; 0% at EC30 CNP, 100% saturating CNP | activation, % at 10 µM;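 active = activation at 10 µM reaching about 35% in either raw or pattern-adjusted values, limit read from the data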
GC-A act = GC-A (human) enzyme activation; P16066; HEK293 GC-A cells, cGMP TR-FRET, EC30 ANP; 0% at EC30 ANP, 100% saturating ANP; activation, % at 10 µM; actives 0.14% (n = 370,000); AID 1671463; in the data active = activation above about 40%
Target sequence (P16066 whole entry, looked up): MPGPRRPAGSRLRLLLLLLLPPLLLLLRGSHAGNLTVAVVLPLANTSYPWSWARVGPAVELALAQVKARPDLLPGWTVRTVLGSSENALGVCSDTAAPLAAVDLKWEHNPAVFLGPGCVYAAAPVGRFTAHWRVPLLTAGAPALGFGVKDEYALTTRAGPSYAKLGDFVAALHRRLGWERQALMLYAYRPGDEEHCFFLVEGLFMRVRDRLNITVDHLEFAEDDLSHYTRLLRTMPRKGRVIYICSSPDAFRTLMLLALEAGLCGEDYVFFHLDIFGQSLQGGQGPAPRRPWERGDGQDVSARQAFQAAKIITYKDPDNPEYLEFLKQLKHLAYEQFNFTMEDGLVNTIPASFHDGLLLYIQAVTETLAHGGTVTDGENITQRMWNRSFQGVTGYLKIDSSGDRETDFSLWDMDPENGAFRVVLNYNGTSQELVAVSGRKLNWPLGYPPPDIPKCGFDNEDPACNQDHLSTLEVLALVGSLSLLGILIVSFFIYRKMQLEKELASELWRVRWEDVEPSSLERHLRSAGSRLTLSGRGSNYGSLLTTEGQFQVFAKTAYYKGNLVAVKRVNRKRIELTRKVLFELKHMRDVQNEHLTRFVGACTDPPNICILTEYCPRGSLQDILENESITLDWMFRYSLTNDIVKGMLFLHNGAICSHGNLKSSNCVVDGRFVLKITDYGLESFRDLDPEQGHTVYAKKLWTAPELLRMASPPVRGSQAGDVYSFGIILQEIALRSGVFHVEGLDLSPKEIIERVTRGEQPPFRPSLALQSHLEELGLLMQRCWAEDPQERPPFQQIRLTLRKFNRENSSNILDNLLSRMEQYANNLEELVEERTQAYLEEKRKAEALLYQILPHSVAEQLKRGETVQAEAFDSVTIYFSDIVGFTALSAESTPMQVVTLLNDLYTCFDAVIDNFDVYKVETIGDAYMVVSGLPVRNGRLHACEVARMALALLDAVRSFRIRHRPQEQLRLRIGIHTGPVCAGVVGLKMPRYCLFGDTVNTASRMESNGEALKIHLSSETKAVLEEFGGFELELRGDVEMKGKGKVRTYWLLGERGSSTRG
MsrA act = activates bovine MsrA enzyme | purified bovine MsrA, absorbance read-out | activation, % at 10.6 µM | actives 0.3% (n = 360,000) | AID 602163; in the data active = activation above about 7.5%
MsrA activ conf = bovine methionine sulfoxide reductase A activation confirmed | AID 602270 | actives 12% (n = 1,000) | purified bovine MsrA, absorbance read-out | activation, % at 10.6 µM | shares compounds with MsrA act; in the data active = activation above about 4%;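 also: enzyme coupled to thioredoxin and thioredoxin reductase with NADPH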
Of the large screens only hits and unclear results are named; the others gave an inactive call (follow-up assays come after a bar, where shown).

O=C(Cn1sc2ccccc2c1=O)Nc1ccccc1	MsrA act 7.7 | MsrA activ conf inactive
CN(C)c1cccc(-c2ccnc(N3CCC(C(N)=O)CC3)n2)c1	none (no result: MsrA inhibitor, MsrA act)
COC(=O)c1ccc(NC(=O)CSc2nnc(COc3ccc4c(c3)CCCC4)o2)cc1	none
CSc1cccc(N2C(=O)C3CCCN3C2=S)c1 (configuration not stated)	MsrA act 8.1 | MsrA activ conf inactive
Nc1nc2ccccc2n1/N=C/c1ccc([N+](=O)[O-])s1	MsrA act 8.0 | MsrA activ conf 7.8
S=c1ncc2[nH]c(=S)[nH]c2[nH]1	MsrA act 7.9 (no result: MsrA inhibitor, NPR2 activator, GC-A act) | MsrA activ conf 6.2
O=C(CN1CCCCC1)Nc1cccc(Br)c1	MsrA act 7.8 | MsrA activ conf inactive
Cc1cccc(C)c1NC(=O)N1CCC(n2cnc3ccccc32)CC1	none
O=C(Nc1nc2ccccc2n1Cc1ccc(Cl)cc1)c1ccco1	none
Cc1cc(NC(=O)CCCC(=O)OCC(F)(F)C(F)F)cc(C)c1C(=O)O	MsrA act 8.3 | MsrA activ conf inactive
O=[N+]([O-])c1cc(-c2n[nH]c(-c3ccccc3)n2)cc([N+](=O)[O-])c1	none
c1ccn(-c2ccc(N3CCOCC3)cc2)c1	MsrA act 10 | MsrA activ conf inactive
COC(=O)c1ccc(C(C(=O)NC2CCCCC2)N(C(=O)Cc2cccs2)C2CC2)cc1 (configuration not stated)	MsrA act 7.9 | MsrA activ conf inactive
Cc1cccc(Nc2ncnc(N)n2)c1	MsrA act 13 | MsrA activ conf inactive
Cc1ccc(-c2ccc(/C=N/NC(=O)CN3CCCC3)o2)cc1Cl	MsrA act 8.8 | MsrA activ conf inactive
S=c1[nH]c2ccc(Cl)cc2[nH]1	none
Cn1c(=O)cc(Cl)[nH]c1=O	none
COc1ccc(C=C(C#N)C(=O)c2ccccc2)cc1	none
CCOC(=O)Cn1nc(-c2ccccc2)ccc1=O	none
CS(=O)(=O)c1ccc2nc(NC(=O)c3ccc(Cl)cc3)sc2c1	none
CCOC(=O)N1C(=O)C[C@](Sc2ccc(OC)cc2)(C(=O)N2CCCC2)[C@H]1c1ccc(OC)cc1	none (no result: MsrA inhibitor, MsrA act)
Fc1ccc(NC(=S)Nc2ccccc2N2CCOCC2)cc1Cl	MsrA act 9.7 | MsrA activ conf inactive
CCOC(=O)c1cc2c(=O)n3ccccc3nc2n(CCOC)c1=NC(=O)C(C)(C)C	MsrA act 8.2 | MsrA activ conf inactive
N#CC1CCN(c2nc(-c3ccc(Br)cc3)cs2)CC1	none (no result: MsrA inhibitor, MsrA act)
COc1cc(OC)c(CN2CCCCCCC2)cc1Br	MsrA act 12 | MsrA activ conf inactive
COc1ccccc1OCC(=O)N/N=C/C=C/c1ccc([N+](=O)[O-])o1	MsrA act 10 | MsrA activ conf inactive
CCOC(=O)CNC(=O)CSc1nnc(-c2cccs2)o1	none (no result: MsrA inhibitor, MsrA act)
O=C1NC(Cc2ccccc2)c2nc3cc(F)c(F)cc3c(=O)n2-c2ncccc21 (configuration not stated)	MsrA act 9.7 | MsrA activ conf inactive
CCOC(=O)c1ccc(NC(=O)c2cc(F)c(F)cc2Cl)cc1	MsrA act 8.7 | MsrA activ conf inactive
O=C(OCCN1CCCC1)C1(c2ccccc2)CCCC1	MsrA act 9.6 | MsrA activ conf inactive
Cc1cccc(N2CCN(S(=O)(=O)c3ccc(-c4coc(C)n4)cc3)CC2C)c1 (configuration not stated)	MsrA act 7.7 | MsrA activ conf inactive
CC(C)(C)c1ccc(S(=O)(=O)N2CCCC(C(=O)NCc3cccs3)C2)cc1 (configuration not stated)	none (no result: MsrA inhibitor, MsrA act)
Cc1ccccc1N1CCN(C2=Nc3ccccc3Sc3ccccc32)CC1	none (no result: MsrA inhibitor, MsrA act)
OC12CCCCC1C(c1ccc3c(c1)OCO3)N(Cc1cccc(F)c1)CC2 (configuration not stated)	none
CC(C)CN1C(=O)C[C@]2(C(=O)N(C)c3ccc(NS(=O)(=O)C4CCCCC4)cc32)C1c1ccccc1 (some centres not stated)	none (no result: MsrA inhibitor, MsrA act)
CC(C)(C)NC(=O)/C=C/c1ccc(C(F)(F)F)cc1	MsrA act 8.2 | MsrA activ conf inactive
CN(Cc1ccccc1)C(=O)c1csc([C@@H]2C[C@H](O)[C@@H](CO)O2)n1	MsrA act 9.3 | MsrA activ conf inactive
O=C(N/N=C\c1cn[nH]c1-c1ccccc1)c1ccc([N+](=O)[O-])cc1	none
Cc1cc(CN(C)C(=O)CC2C(=O)NCCN2CC(c2ccccc2)c2ccccc2)on1 (configuration not stated)	none
COc1ccccc1-[n+]1c(C)cc(/C=C2\Sc3ccccc3N2C)cc1C	MsrA act 8.2 | MsrA activ conf inactive
Cc1ccc(OCC(=O)Nn2c(C)nc3ccccc3c2=O)c(C(C)C)c1	MsrA act 8.2 | MsrA activ conf inactive
CC1CCCN(C(=O)COC(=O)/C=C/c2ccc(C(F)(F)F)cc2)C1 (configuration not stated)	MsrA act 8.7 | MsrA activ conf inactive
CN(C)CCNc1c(N)c(=O)oc2ccccc12	none
CN1CCN(NC(=S)NC2CCCC2)CC1	MsrA act 7.9 | MsrA activ conf inactive
COc1ccc(/C=C/C(=O)NCCc2ccc(S(N)(=O)=O)cc2)cc1	MsrA act 13 | MsrA activ conf inactive
CC1Cc2ccccc2N1C(=O)COC(=O)c1cccc(Br)c1 (configuration not stated)	MsrA act 24 | MsrA activ conf inactive
Clc1ccccc1Cn1nc(-c2ccccc2)nc1-c1ccccc1	none
CCOc1nc(NCCN2CCOCC2)nc(Nc2ccc([N+](=O)[O-])cc2)n1	none
CSc1nnc2c3c4c(sc3c(=O)n(-c3ccccc3)n12)CC(C)(C)OC4	MsrA act 24 | MsrA activ conf inactive
CCOC(=O)c1nn(-c2ccc(C)cc2)c(=O)c2c(N)scc12	MsrA act 8.6 | MsrA activ conf inactive
O=C(NCCN1CCCCC1)c1ccc2c(c1)OCCO2	MsrA act 10 | MsrA activ conf inactive
CC(C)CN1C(=O)[C@@]2(CC(=O)N(C)C2c2ccccc2)c2cc(-n3cc(C(C)(C)O)nn3)ccc21 (some centres not stated)	none (no result: MsrA inhibitor, MsrA act)
Cc1cc(NC(=O)c2sc(Nc3ccc(F)cc3)nc2N)no1	none
COc1cc(Nc2ccc(C(=O)O)cc2[N+](=O)[O-])cc(OC)c1	MsrA act 9.7 | MsrA activ conf 8.1
COc1cccc(C(c2sc3ncnn3c2O)N2CCc3ccccc3C2)c1 (configuration not stated)	none
CN(Cc1ccco1)C(=O)c1cccc2c1C(=O)N(Cc1cccnc1)C2	none (no result: MsrA inhibitor, MsrA act)
CC(=O)Oc1c(S(=O)(=O)c2ccccc2)c(C)nn1C(C)(C)C	MsrA act 10 | MsrA activ conf inactive
Cc1ccc(-n2cccc2/C=C2/C(=N)N3C(=NC2=O)SN=C3S(C)(=O)=O)cc1Cl	none
